From PubChem BioAssay (EPA / NIEHS)
Active and inactive are the calls of the source. Rule for the calls: active = hit-call score of the fitted dose curve at least 0.9, where 1 is the maximum; inactive = score below 0.9.

System: not listed separately
Assay: ATG_Sox_CIS: Attagene CIS-FACTORIAL HepG2 Assay for human SRY-box transcription factor (SOX) (AID 2282960)
Conditions: HepG2 Attagene cis-factorial SOX reporter, mRNA; actives raise or lower the signal
Method in brief: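 Gain- or loss-of-signal endpoint, fitted bidirectionally with DMSO as negative control. Based on reporter mRNA from transfected HepG2 cells harvested 24 h post-treatment and quantified via RT-PCR and capillary electrophoresis.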

Row | SMILES | outcome
1 | C=C(C)[C@@H]1CC[C@@H](C)C[C@@H]1O | inactive
2 | Cc1ccccc1C=O | inactive
3 | Nc1cccc(S(=O)(=O)c2cccc(N)c2)c1 | inactive
4 | O=C(O)CCCCCCCCCCC(=O)O | inactive
5 | Cc1c(N(C)C)c(=O)n(-c2ccccc2)n1C | inactive
6 | CC(C)c1ccc(C(C)C)cc1 | inactive
7 | COc1c(Cl)c(Cl)c(Cl)c(Cl)c1Cl | inactive
8 | CC(=O)OCCOC(C)=O | inactive
9 | C=CCOC(=O)CCC1CCCCC1 | inactive
10 | NC(=O)NC1NC(=O)NC1=O (stereo unspecified) | inactive

Target: Transcription factor Sp1 (Homo sapiens) (UniProt P08047)
Sequence (P08047 whole entry, looked up): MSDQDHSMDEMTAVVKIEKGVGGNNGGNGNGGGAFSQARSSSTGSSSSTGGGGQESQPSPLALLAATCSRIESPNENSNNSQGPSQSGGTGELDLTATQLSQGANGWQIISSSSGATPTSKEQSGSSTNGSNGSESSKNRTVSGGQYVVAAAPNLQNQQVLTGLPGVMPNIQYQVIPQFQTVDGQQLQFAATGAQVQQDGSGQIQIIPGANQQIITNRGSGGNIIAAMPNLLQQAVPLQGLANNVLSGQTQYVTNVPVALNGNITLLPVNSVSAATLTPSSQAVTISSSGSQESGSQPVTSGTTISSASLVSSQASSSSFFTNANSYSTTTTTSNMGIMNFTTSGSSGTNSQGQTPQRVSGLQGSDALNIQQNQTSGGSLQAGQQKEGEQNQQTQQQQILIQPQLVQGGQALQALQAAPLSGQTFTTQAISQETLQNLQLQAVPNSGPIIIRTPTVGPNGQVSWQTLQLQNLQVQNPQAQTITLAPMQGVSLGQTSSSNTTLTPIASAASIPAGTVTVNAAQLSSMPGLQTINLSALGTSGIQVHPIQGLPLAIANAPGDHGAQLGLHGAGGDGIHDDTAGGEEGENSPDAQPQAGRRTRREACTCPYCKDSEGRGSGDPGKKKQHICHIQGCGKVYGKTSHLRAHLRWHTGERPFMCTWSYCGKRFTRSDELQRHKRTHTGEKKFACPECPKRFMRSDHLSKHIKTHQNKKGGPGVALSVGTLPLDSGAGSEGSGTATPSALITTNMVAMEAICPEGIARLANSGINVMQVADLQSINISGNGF
Assay: ATG_Sp1_CIS: Attagene CIS-FACTORIAL HepG2 Assay for human Specificity Protein 1 (Sp1) (AID 2282961)
Conditions: HepG2 Sp1 cis-reporter transcription, actives raise or lower the signal
Method in brief: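 Endpoint reflects endogenous Sp1 transcriptional activity, not an exogenous fusion protein: HepG2 cells with transfected cis-regulated reporters, 24 h dosing, RT-PCR/capillary electrophoresis mRNA read-out, DMSO-normalised bidirectional fit.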

Row | SMILES | outcome | AC50
11 | O=[N+]([O-])c1ccc(Nc2ccc(Nc3ccccc3)c(S(=O)(=O)O)c2)c([N+](=O)[O-])c1 | inactive | –
12 | CC(C)(C)c1n[nH]c(=S)n(N)c1=O | inactive | –
13 | CC(C)[C@H]1CC[C@@H](C)CC1=O | inactive | –
14 | COc1ccc(OC)c(OC)c1 | inactive | –
15 | CCCCCC(=O)OCCc1ccccc1 | inactive | –
16 | NC(N)=NC(=O)c1nc(Cl)c(N)nc1N | inactive | –
17 | O=C(O)Cc1cccc2ccccc12 | inactive | –
18 | OC1OC[C@@H](O)[C@H](O)[C@H]1O (stereo partly specified) | inactive | –
19 | CC(=O)OCc1ccc2c(c1)OCO2 | inactive | –
20 | CCCC(=O)OCCC(C)CCC=C(C)C (stereo unspecified) | inactive | –
21 | CCCCCCCCC=O | inactive | –
22 | O=C1NC(=O)c2ccccc21 | inactive | –
23 | CC1(C)[C@H](C(=O)OCc2cccc(Oc3ccccc3)c2)[C@@H]1C=C(Cl)Cl | inactive | –
24 | CC1(C)OC[C@@H]2O[C@@]3(C(=O)O)OC(C)(C)O[C@H]3[C@@H]2O1 | inactive | –
25 | CCCCc1ccc(N)cc1 | inactive | –
26 | S=C(S)NCCNC(=S)S | inactive | –
27 | OCC(CO)(CO)COCC(CO)(CO)CO | inactive | –

Row | SMILES | outcome | AC50
28 | Cc1ccc(C(C)C)cc1O | inactive | –
29 | CC(C)(CO)[N+](=O)[O-] | inactive | –
30 | O=C[C@@H](O)[C@H](O)[C@H](O)CO | inactive | –
31 | CCCC/C=C\CCCCCCCCCC=O | inactive | –
32 | CCCC[n+]1ccccc1 | inactive | –
33 | C=C(C)[C@@H]1CC[C@@H](C)C[C@@H]1O | inactive | –
34 | Cc1ccccc1C=O | inactive | –
35 | Nc1cccc(S(=O)(=O)c2cccc(N)c2)c1 | inactive | –
36 | O=C(O)CCCCCCCCCCC(=O)O | inactive | –
37 | O=Nc1ccc(Nc2ccccc2)cc1 | – | 55 µM (active)
38 | Cc1c(N(C)C)c(=O)n(-c2ccccc2)n1C | inactive | –
39 | CC(C)c1ccc(C(C)C)cc1 | inactive | –
40 | COc1c(Cl)c(Cl)c(Cl)c(Cl)c1Cl | inactive | –
41 | CC(=O)OCCOC(C)=O | inactive | –
42 | C=CCOC(=O)CCC1CCCCC1 | inactive | –
43 | NC(=O)NC1NC(=O)NC1=O (stereo unspecified) | inactive | –

System: not listed separately
Assay: ATG_SREBP_CIS: Attagene CIS-FACTORIAL HepG2 Assay for human Sterol Regulatory Element Binding (SREBP) (AID 2282962)
Conditions: HepG2 Attagene cis-factorial SREBP reporter, mRNA; actives raise or lower the signal
Method in brief: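 Transfected HepG2 (cis-regulated reporter library, endogenous TFs) → compound 24 h → total RNA → oligo(dT) RT → reporter-specific PCR → FAM primer extension, HpaI cut → CE fluorescence. Fit bidirectional vs DMSO.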

Row | SMILES | outcome | AC50
44 | O=[N+]([O-])c1ccc(Nc2ccc(Nc3ccccc3)c(S(=O)(=O)O)c2)c([N+](=O)[O-])c1 | inactive | –
45 | CC(C)(C)c1n[nH]c(=S)n(N)c1=O | inactive | –
46 | CC(C)[C@H]1CC[C@@H](C)CC1=O | inactive | –
47 | COc1ccc(OC)c(OC)c1 | inactive | –
48 | CCCCCC(=O)OCCc1ccccc1 | inactive | –
49 | NC(N)=NC(=O)c1nc(Cl)c(N)nc1N | inactive | –
50 | O=C(O)Cc1cccc2ccccc12 | inactive | –
51 | OC1OC[C@@H](O)[C@H](O)[C@H]1O (stereo partly specified) | inactive | –
52 | CC(=O)OCc1ccc2c(c1)OCO2 | inactive | –
53 | CCCC(=O)OCCC(C)CCC=C(C)C (stereo unspecified) | inactive | –
54 | CCCCCCCCC=O | inactive | –
55 | CCC(O)CO (stereo unspecified) | inactive | –
56 | O=C1NC(=O)c2ccccc21 | inactive | –
57 | CC1(C)[C@H](C(=O)OCc2cccc(Oc3ccccc3)c2)[C@@H]1C=C(Cl)Cl | inactive | –
58 | CC1(C)OC[C@@H]2O[C@@]3(C(=O)O)OC(C)(C)O[C@H]3[C@@H]2O1 | inactive | –
59 | CCCCc1ccc(N)cc1 | inactive | –
60 | S=C(S)NCCNC(=S)S | inactive | –
61 | OCC(CO)(CO)COCC(CO)(CO)CO | inactive | –
62 | O=C(O)c1snc(Cl)c1Cl | inactive | –

Row | SMILES | outcome | AC50
63 | Cc1ccc(C(C)C)cc1O | inactive | –
64 | Nc1ccc(S(=O)(=O)O)c(N)c1 | inactive | –
65 | CC(C)(CO)[N+](=O)[O-] | inactive | –
66 | O=C[C@@H](O)[C@H](O)[C@H](O)CO | inactive | –
67 | CCCC/C=C\CCCCCCCCCC=O | inactive | –
68 | CCC(=O)OCc1ccccc1 | inactive | –
69 | CO[Si](CCCn1c(=O)n(CCC[Si](OC)(OC)OC)c(=O)n(CCC[Si](OC)(OC)OC)c1=O)(OC)OC | inactive | –
70 | CCCC[n+]1ccccc1 | inactive | –
71 | C=C(C)[C@@H]1CC[C@@H](C)C[C@@H]1O | inactive | –
72 | Cc1ccccc1C=O | inactive | –
73 | Nc1cccc(S(=O)(=O)c2cccc(N)c2)c1 | inactive | –
74 | O=C(O)CCCCCCCCCCC(=O)O | inactive | –
75 | O=Nc1ccc(Nc2ccccc2)cc1 | – | 33.4 µM (active)
76 | Cc1c(N(C)C)c(=O)n(-c2ccccc2)n1C | inactive | –
77 | CC(C)c1ccc(C(C)C)cc1 | – | 152 µM (active)
78 | COc1c(Cl)c(Cl)c(Cl)c(Cl)c1Cl | inactive | –
79 | CC(=O)OCCOC(C)=O | inactive | –
80 | C=CCOC(=O)CCC1CCCCC1 | inactive | –
81 | NC(=O)NC1NC(=O)NC1=O (stereo unspecified) | inactive | –

Target: Signal transducer and activator of transcription 3 (Homo sapiens) (UniProt P40763)
Sequence (P40763 whole entry, looked up): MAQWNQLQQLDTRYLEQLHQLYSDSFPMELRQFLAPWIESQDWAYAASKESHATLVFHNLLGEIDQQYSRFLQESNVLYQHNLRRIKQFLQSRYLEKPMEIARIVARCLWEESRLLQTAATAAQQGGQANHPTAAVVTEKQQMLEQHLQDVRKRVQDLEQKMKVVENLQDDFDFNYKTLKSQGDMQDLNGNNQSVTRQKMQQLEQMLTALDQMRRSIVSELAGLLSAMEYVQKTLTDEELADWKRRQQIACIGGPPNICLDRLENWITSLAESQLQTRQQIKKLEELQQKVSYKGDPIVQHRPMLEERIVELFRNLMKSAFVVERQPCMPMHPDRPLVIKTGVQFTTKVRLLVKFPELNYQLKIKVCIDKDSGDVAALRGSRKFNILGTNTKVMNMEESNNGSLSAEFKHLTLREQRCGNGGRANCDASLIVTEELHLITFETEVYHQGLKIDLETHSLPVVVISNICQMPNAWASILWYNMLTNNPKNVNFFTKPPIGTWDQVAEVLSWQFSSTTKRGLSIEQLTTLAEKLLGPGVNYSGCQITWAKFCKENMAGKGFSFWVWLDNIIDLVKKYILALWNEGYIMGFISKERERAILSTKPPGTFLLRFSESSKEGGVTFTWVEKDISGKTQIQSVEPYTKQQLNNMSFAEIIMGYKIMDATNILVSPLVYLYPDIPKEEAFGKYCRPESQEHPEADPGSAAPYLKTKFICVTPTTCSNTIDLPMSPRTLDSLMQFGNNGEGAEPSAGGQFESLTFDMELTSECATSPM
Assay: ATG_STAT3_CIS: Attagene CIS-FACTORIAL HepG2 Assay for human Signal Transducer and Activator of Transcription 3 (STAT3) (AID 2282963)
Conditions: HepG2, Attagene cis-factorial STAT3 reporter transcription; actives raise or lower the signal
Method in brief: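 Values derive from bidirectional fits relative to DMSO of reporter mRNA levels, measured by RT-PCR with capillary electrophoresis, in HepG2 cells carrying transiently transfected cis-regulated reporter units and exposed 24 h.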

Row | SMILES | outcome
82 | O=[N+]([O-])c1ccc(Nc2ccc(Nc3ccccc3)c(S(=O)(=O)O)c2)c([N+](=O)[O-])c1 | inactive
83 | CC(C)(C)c1n[nH]c(=S)n(N)c1=O | inactive
84 | CC(C)[C@H]1CC[C@@H](C)CC1=O | inactive
85 | COc1ccc(OC)c(OC)c1 | inactive
86 | CCCCCC(=O)OCCc1ccccc1 | inactive
87 | NC(N)=NC(=O)c1nc(Cl)c(N)nc1N | inactive
88 | OC1OC[C@@H](O)[C@H](O)[C@H]1O (stereo partly specified) | inactive
89 | CC(=O)OCc1ccc2c(c1)OCO2 | inactive
90 | CCCC(=O)OCCC(C)CCC=C(C)C (stereo unspecified) | inactive
91 | CCCCCCCCC=O | inactive
92 | CCC(O)CO (stereo unspecified) | inactive
93 | O=C1NC(=O)c2ccccc21 | inactive
94 | CC1(C)[C@H](C(=O)OCc2cccc(Oc3ccccc3)c2)[C@@H]1C=C(Cl)Cl | inactive
95 | CC1(C)OC[C@@H]2O[C@@]3(C(=O)O)OC(C)(C)O[C@H]3[C@@H]2O1 | inactive
96 | CCCCc1ccc(N)cc1 | inactive
97 | S=C(S)NCCNC(=S)S | inactive
98 | OCC(CO)(CO)COCC(CO)(CO)CO | inactive
99 | O=C(O)c1snc(Cl)c1Cl | inactive

Row | SMILES | outcome
100 | Cc1ccc(C(C)C)cc1O | inactive
101 | Nc1ccc(S(=O)(=O)O)c(N)c1 | inactive
102 | CC(C)(CO)[N+](=O)[O-] | inactive
103 | O=C[C@@H](O)[C@H](O)[C@H](O)CO | inactive
104 | CCCC/C=C\CCCCCCCCCC=O | inactive
105 | CCC(=O)OCc1ccccc1 | inactive
106 | CO[Si](CCCn1c(=O)n(CCC[Si](OC)(OC)OC)c(=O)n(CCC[Si](OC)(OC)OC)c1=O)(OC)OC | inactive
107 | CCCC[n+]1ccccc1 | inactive
108 | C=C(C)[C@@H]1CC[C@@H](C)C[C@@H]1O | inactive
109 | Cc1ccccc1C=O | inactive
110 | O=C(O)CCCCCCCCCCC(=O)O | inactive
111 | O=Nc1ccc(Nc2ccccc2)cc1 | inactive
112 | Cc1c(N(C)C)c(=O)n(-c2ccccc2)n1C | inactive
113 | CC(C)c1ccc(C(C)C)cc1 | inactive
114 | COc1c(Cl)c(Cl)c(Cl)c(Cl)c1Cl | inactive
115 | CC(=O)OCCOC(C)=O | inactive
116 | NC(=O)NC1NC(=O)NC1=O (stereo unspecified) | inactive
